High-throughput results deposited in PubChem by National Center for Advancing Translational Sciences (NCATS).
RGS12 GoLoco inh – qHTS Assay for Inhibitors of RGS12 GoLoco Motif Activity (Red Fluorophore). Guanine nucleotide-binding protein G(i) subunit alpha-1 (Homo sapiens), P63096. Gai1:RGS12 GoLoco peptide FP, rhodamine, 10 min. Potency, µM (titrated, usually from 61.6 µM), for the others: at the highest dose activity, negative = inhibition, actives largely listed as inhibitors. 230,000 tested, 0.44% active. AID 880, 2007; active = well fitted inhibition curve with a large enough effect, not every such curve was filed as active; inactive = no such curve, though single readings can be large or run the other way; note: potency is the fitted concentration of half-maximal effect; % is set by controls: 0 for no effect and ±100 for the full control effect; nearly all actives have a fitted effect of over 30% in size
PNC inhibitor – High Content Assay for Compounds that inhibit the Assembly of the Perinucleolar Compartment | PC3M PTB-GFP, PNC prevalence imaging, 16 h; active compounds read low | activity change (PNC), negative = inhibition, % at 10 µM | 140,000 tested, 3.1% active | AID 2417, 2010;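 active = readout at or below -70, meaning at least 70% loss of cells showing the perinucleolar compartment, a nuclear body marking cancer cells; inconclusive = readout between -30 and a set limit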;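 note: plate controls were DMSO wells for no effect and camptothecin positive control wells for full effect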
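Compounds are pinned in duplicate onto adhered PC3M cells stably expressing GFP-tagged PTB and incubated 16 h at 37 C. Cells are then fixed, nuclei stained with Hoechst, and PNC-positive cells counted.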
ALDH1A1 block – qHTS Assay for Inhibitors of Aldehyde Dehydrogenase 1 (ALDH1A1); Aldehyde dehydrogenase 1A1 (Homo sapiens), P00352; Purified ALDH1A1, NADH fluorescence, propionaldehyde substrate; Potency, µM (titrated, usually from 75.3 µM), without a hit: at the highest dose activity, negative = inhibition, most hits filed as inhibitors; 220,000 tested, 7.3% active; AID 1030, 2008;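 note: potency is the fitted concentration of half-maximal effect; plate controls were no enzyme wells and a reference inhibitor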
Target sequence (P00352 whole entry, looked up): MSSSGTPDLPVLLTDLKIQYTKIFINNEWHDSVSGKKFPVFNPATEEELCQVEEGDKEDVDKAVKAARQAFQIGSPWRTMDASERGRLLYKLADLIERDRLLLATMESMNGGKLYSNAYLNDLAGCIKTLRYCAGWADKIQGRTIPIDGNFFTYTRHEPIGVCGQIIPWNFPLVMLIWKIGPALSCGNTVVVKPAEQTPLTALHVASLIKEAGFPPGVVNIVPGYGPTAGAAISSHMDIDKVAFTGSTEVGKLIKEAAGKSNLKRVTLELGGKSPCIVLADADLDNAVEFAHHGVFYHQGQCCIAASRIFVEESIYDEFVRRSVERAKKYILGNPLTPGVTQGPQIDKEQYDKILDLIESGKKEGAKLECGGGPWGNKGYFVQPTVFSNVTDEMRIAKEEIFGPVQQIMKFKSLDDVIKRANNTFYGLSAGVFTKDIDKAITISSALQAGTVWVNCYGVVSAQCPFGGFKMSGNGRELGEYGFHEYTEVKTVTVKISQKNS
HTT cytoprotect – qHTS Multiplex Assay to Identify Dual Action Probes in a Cell Model of Huntington: Cytoprotection (ATP). Potency, µM (titrated, usually from 56.4 µM), inactives show cytoprotection (ATP increase), usual class: activators. PC12 HTT-Q103 induced, cytoprotection, ATP luminescence, 40 h. 230,000 tested, 0.14% active; active = well fitted curve in the direction sought with a large enough effect; inconclusive = small, poorly fitted or top-dose-only effect, or another doubt; inactive = no such curve, though single readings can be large; an effect the other way counts as inactive or inconclusive; note: potency is the fitted concentration of half-maximal effect; % of control where 0% means no effect; nearly all actives have a fitted effect of over 45% in size
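Compounds added alongside 100 nM tebufenozide, which induces toxic Q103 huntingtin exon 1-GFP in stable PC12 cells; surviving cells quantified by luminescent ATP measurement. Medium: phenol red-free DMEM, 5% equine and 5% calf serum.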
HttQ103 aggreg – qHTS Multiplex Assay to Identify Dual Action Probes in a Cell Model of Huntington: Aggregate Formation (GFP); PC12 HttQ103-GFP aggregates, Acumen cytometry, 40 h; Potency, µM (top dose mostly 46.1 µM), without a hit: top-dose activity change, negative = inhibition, actives largely listed as inhibitors; 220,000 tested, 1.1% active; AID 1688, 2009; active = well fitted curve in the direction sought with a large enough effect; inconclusive = small, poorly fitted or top-dose-only effect, or another doubt; inactive = no such curve, though single readings can be large; an effect the other way counts as inactive or inconclusive; note: potency is the fitted concentration of half-maximal effect; % is set by controls: 0 for no effect and ±100 for the full control effect; nearly all actives have a fitted effect of over 60% in size
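Steps: seed 1500 PC12 HTTQ103-GFP cells/well; add tebufenozide, 100 nM final; add compound titration; add ATPLite reagent; quantify GFP aggregates by laser scanning cytometry.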
HPGD block – qHTS Assay for Inhibitors of HPGD (15-Hydroxyprostaglandin Dehydrogenase); Potency, µM, for inactives: at the highest dose activity change, negative = inhibition, usual class: inhibitors; 150,000 tested, 4.3% active; 15-hydroxyprostaglandin dehydrogenase [NAD(+)] (Homo sapiens), P15428; purified HPGD, NADH fluorescence kinetic, PGE2 substrate; note: potency is the fitted concentration of half-maximal effect; % is set by controls: 0 for no effect and ±100 for the full control effect
Target sequence (P15428 whole entry, looked up): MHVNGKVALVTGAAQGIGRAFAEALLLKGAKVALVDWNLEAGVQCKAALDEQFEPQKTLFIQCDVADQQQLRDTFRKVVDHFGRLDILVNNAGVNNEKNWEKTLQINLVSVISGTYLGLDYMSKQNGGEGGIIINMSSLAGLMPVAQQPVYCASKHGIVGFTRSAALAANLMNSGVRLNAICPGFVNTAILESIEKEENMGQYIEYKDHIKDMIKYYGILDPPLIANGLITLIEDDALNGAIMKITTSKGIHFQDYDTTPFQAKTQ
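20 nM HPGD preincubated 15 min at room temperature with compound in 50 mM Tris-HCl pH 8, 0.01% Tween 20. Started with 1 mM NAD+ and 30 uM prostaglandin E2; NADH fluorescence (360/450 nm) read 5 times over 30-s intervals, last minus first.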
* hit, by the source's call; ? = inconclusive; · = no result given; [ ] = another dose, or the depositor's remark. This is a sample that favours compounds with a hit; in the whole collection about 11% have one here. Unless noted, calls come from the whole dose curve; as a rule, active = well fitted inhibition curve with a large enough effect (not every such curve was filed as active); inconclusive = small, poorly fitted or top-dose-only effect, or another doubt; inactive = no such curve, though single readings can be large or run the other way.

SMILES | RGS12 GoLoco inh | PNC inhibitor | ALDH1A1 block | HTT cytoprotect | HttQ103 aggreg | HPGD block
COc1cccc(CNc2nc3ccccc3n2CCN2CCCCC2)c1OC | -2% | 46 | 6% | 0%[10 µM] | 13µM* | -11%
CC1(CCc2ccccc2)NC(=S)N(c2ccccc2)N1 (stereo not drawn) | -29% | -124* | 14% | · | 6% | 40µM*
CC(C)Oc1ccc(N2CC(C(=O)Nc3ccc(N4CCOCC4)cc3)CC2=O)cc1 (stereo not drawn) | -12% | 54 | ? | 6%[10 µM] | -20% | -19%
CC1(C)OC(=O)N(Cc2ccco2)C1(C)O (stereo not drawn) | -10% | -6 | 18µM* | 10% | 6% | -17%
O=C(CSc1ccc(-c2cccs2)nn1)N1CCCCC1 | 5% | 9 | ? | -2%[10 µM] | 8% | 3.5µM*
CCOC(=O)c1ccc(NC(=S)NNC(=O)COC)cc1 | -6% | 16 | 8.9µM* | 6%[10 µM] | 20% | -20%
COC(=O)CCC(=O)NC(=S)Nc1cc(Cl)ccc1Cl | 3% | 20 | -7% | 10% | 17% | -25%
O=C(COc1c(Br)cc(Br)c2cccnc12)N1CCCCC1 | 4% | · | ? | 10% | -17% | ·
COC(=O)CCSc1cc(NCCOC(C)=O)c([N+](=O)[O-])c2nonc12 | 1% | 2 | 14% | 41%[10 µM] | 5% | -23%
COCC(C)NS(=O)(=O)c1ccc(OC)cc1 (stereo not drawn) | · | 9 | 8% | -8%[10 µM] | -1% | ·
O=C(Nc1ccccc1)N1CCc2scc[n+]2-c2ccccc21 | 2% | -3 | ? | · | 23% | -8%
Cc1ccc(-c2nn(CCC(=O)O)cc2/C=C\C(=O)c2ccc(Br)cc2)cc1 | 7% | · | ? | -9% | 8%[9.22 µM] | ·
CC1=C[C@@H](O)CC(C)(C)[C@@H]1/C=C/C(C)=C/C=C/C(C)=C/C=C/C=C(C)/C=C/C=C(C)/C=C/C1=C(C)C[C@H](O)CC1(C)C | · | · | · | -29% | 21% | ·
COc1ccc(CN2CCN(C(=O)c3ccco3)CC2)cc1OCc1ccccc1 | -9% | 12 | -14% | -3% | -20% | -4%
Cc1ccccc1CCN(C(=O)CN1C(=O)c2ccccc2S1(=O)=O)C(C(=O)NCC1CCCO1)c1ccncc1 (stereo not drawn) | 6% | 53 | ? | 22%[10 µM] | 16µM* | -6%
O=C(N/N=C/c1ccccn1)c1[nH]c2ccc([N+](=O)[O-])cc2c1-c1ccccc1 | 4% | · | 4.5µM* | -114% | -3%[9.22 µM] | ·
O=C(Nc1ccc(NC(=O)C2CC2)cn1)c1ccccc1Cl | 2% | -112* | 3% | -13%[10 µM] | 0% | -12%
Cc1ccc(S(=O)(=O)Nc2ccc(NC(=O)c3cccs3)cc2)cc1 | 14% | · | 28µM* | -13%[10 µM] | -25% | ·
C/C(CCN1CCc2nc(-c3ccccc3)c(-c3ccccc3)cc2C1)=N\OC[C@@H](O)[C@@H]1O[C@@H]2OC(C)(C)O[C@@H]2[C@H]1O | · | · | 10%[13.5 µM] | -79%[10 µM] | · | ·
CC1(C)CC(=O)C(C2C3=C(CC(C)(C)CC3=O)Oc3ccccc32)=C(O)C1 (stereo not drawn) | -2% | ? | 28µM* | -14% | 4% | -8%
Nc1[nH]c(=S)[nH]c(=O)c1-c1ccccc1 | -5% | 16 | ? | 8%[10 µM] | 18% | 25µM*
O=C(O)CCC(=O)Nc1ccc(C(=O)N2CCCCC2)cc1 | -10% | -24 | -6% | -11% | 30% | 0.71µM*
C[C@H](OP(=O)(O)O)[C@H](N)C(=O)O | 6%[14.2 µM] | · | -4%[13.5 µM] | 9%[10 µM] | · | -4%
O=C(c1cc2nc(-c3ccccc3)cc(C(F)(F)F)n2n1)N1CCCC1 | · | · | · | -35%[10 µM] | · | ·
Cc1cccc(-n2cc[nH]c2=S)c1 | 1% | 44 | ? | -1%[10 µM] | 3% | ?
SMILES | RGS12 GoLoco inh | PNC inhibitor | ALDH1A1 block | HTT cytoprotect | HttQ103 aggreg | HPGD block
CC1(C)CC(=O)c2sc(NS(=O)(=O)Cc3ccccc3)nc2C1 | -1% | -4 | 13% | -4%[10 µM] | 7% | ?
O=C(COCc1nc2ccccc2c(=O)[nH]1)NCC1CCCCC1 | 1% | -100* | -1% | 11%[10 µM] | -11% | -15%
CO[C@@H]1COC(=O)C/C=C\[C@H](C)[C@H](OC)COC(=O)[C@H]2CCCN2C(=O)C/C=C\[C@H]1C | · | · | -3%[13.5 µM] | ? | · | ·
Cc1ccc(-n2[nH]c(C)c(/C=N/Nc3ccc([N+](=O)[O-])cc3[N+](=O)[O-])c2=O)cc1 | 2% | 26 | ? | -1%[10 µM] | 3% | -28%
Cc1ccc(N=c2ssnc2Cl)cc1 | 2% | ? | 2.2µM* | -3% | 12% | 2.8µM*
CN1CCN(c2ncc3nc(-c4cccc(C#N)c4)c(=O)n(C[C@H]4CCCO4)c3n2)CC1 | -1% | · | ? | -42% | · | ·
O=C(N/N=C\c1ccc(Cl)cc1)C1=NOC2COC3(CCN(c4ccc([N+](=O)[O-])cc4)CC3)OCC12 (stereo not drawn) | 19% | · | · | -5%[10 µM] | -12%[9.22 µM] | ·
CCOc1ccc(NCc2nc3ccccc3n2CCOc2ccccc2)cc1 | 5% | -113* | -13% | · | -19% | -12%
O=C(CCn1nnc(-c2cccs2)n1)N1CCc2ccccc2C1 | 19% | ? | 28µM* | -6%[10 µM] | 5% | 16µM*
Cc1c(/C=N/NC(=O)c2cccnc2)c2ccccc2n1Cc1ccccc1 | 105% | · | -7% | 5%[10 µM] | 10µM* | ·
C/C=C/c1ccc(OCCCNC(C)CC)c(OC)c1 (stereo not drawn) | -7% | 55 | 16µM* | 9% | 12% | -9%
CCN1C(C)=C(C(=O)OC)C(c2ccccc2)N2C(=O)[C@@]3(C(=O)OC)O[C@@]12C1C(=O)CCCC13 (stereo partly drawn) | · | · | -1%[13.5 µM] | 1%[10 µM] | · | ·
CC1CCCC(NC(=O)C2CCN(S(=O)(=O)N3CCCCC3)CC2)C1C (stereo not drawn) | 10% | · | -17% | 8% | -22% | ·
Cc1cnc(CNc2nc(-c3ccccc3Cl)nc3ccccc23)cn1 | 9% | · | 14µM* | 4% | · | ·
CCCC(=O)Nc1ncnc2c1ncn2C1OC2COP(=O)(O)OC2C1OC(=O)CCC (stereo not drawn) | 8% | · | 5% | -35% | 9% | -18%
CN1CCc2nc(NC(=O)COc3ccc(C#N)cc3)sc2C1 | 8% | · | 8% | -33% | 8% | ·
CC(Oc1ccccc1Cl)C(=O)N1CCOCC1 (stereo not drawn) | 4% | 12 | ? | -3%[10 µM] | 13% | 28µM*
CC(C)(C)c1ccc(S(=O)(=O)Nc2cccc(C3OCCCO3)c2)cc1 | 8% | 3 | 25µM* | 32%[10 µM] | -18% | -5%
CCC1CCc2c(sc(NC(=O)C3c4ccccc4Oc4ccccc43)c2C(N)=O)C1 (stereo not drawn) | 3% | -95* | ? | 8%[10 µM] | 10% | ?
